# Test results as given in PubChem BioAssay (NCI).
# The panel holds about 83,000 compounds, 20% with a hit somewhere; the sample as a whole holds those more often.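 Assay: single dose, 48 h. Readout: percent growth (0 = no net growth; negative = cell death). Active: <10.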 A number with no mark means an inactive call. The source made the active and inactive calls.
# Assays:
# Experiment in all cases: NCI-60 one-dose screen, 48 h (100 = growth as untreated, 0 = no growth, -100 = all killed)
# Settings in all cases: 10 µM unless noted
# [1] = test system: T-47D breast
# [2] = test system: BT-549 breast
# [3] = test system: MDA-MB-435 melanoma
# [4] = test system: SW-620 colon
# [5] = test system: MCF7 breast
# [6] = test system: HCT-116 colon
# [7] = test system: HCC-2998 colon
# [8] = test system: KM12 colon
SMILES,growth [1],growth [2],growth [3],growth [4],growth [5],growth [6],growth [7],growth [8]
CC1CCN(C(=O)OCc2nc3nc(Cl)nc(N4CCOCC4)c3[nH]2)CC1,-61.6% (active),-66% (active),-76.5% (active),-55.6% (active),-18.9% (active),-74.1% (active),2.05% (active),9.43% (active)
COc1cc(OC)c(/C=C/C(=O)c2ccc(Nc3ncnc4ccccc34)cc2)c(OC)c1,36.2%,-29.3% (active),-79.1% (active),-66.8% (active),0.53% (active),-33.7% (active),38.3%,6.21% (active)
N#Cc1ccc(-c2ccc3c(c2)NC(=O)/C3=C\c2ccc[nH]2)cc1,9.73% (active),24.1%,102%,102%,15.3%,104%,58.5%,60.8%
O=C(OC(OC(=O)c1cc(Cl)cc(Cl)c1)c1cccc2ccccc12)c1ccccc1 (stereo not drawn),98.8%,113%,111%,97.1%,84.8%,93.1%,83.4%,102%
COc1cccc(NC(=O)c2cccc(-c3cc(=O)c4c(OC)c(OC)c(OC)cc4o3)c2)c1,44.4%,54.2%,81.2%,89.6%,87.7%,60.7%,87.8%,53.7%
COc1cc(Nc2cc(O)c3c(=O)cc(-c4ccccc4)oc3c2)cc(OC)c1,55.2%,80.2%,4.04% (active),24.9%,23.5%,13%,32.4%,21%
COC(=O)CCCCCCCCC1(C)C=CC(C(C)O)=CC1 (stereo not drawn),99.9%,108%,112%,91.2%,101%,99.7%,98.7%,99.8%
COc1cc(CCNc2nc3cc(N)cc(N)c3nc2-c2ccccc2)cc(OC)c1,-31% (active),19.1%,-56.8% (active),-56.7% (active),-79.9% (active),-35.9% (active),-5.77% (active),4.39% (active)
O=C1CCCN1c1cccc2cccnc12,97.5%,109%,100%,101%,93.3%,102%,86.7%,102%
FC(F)(F)Oc1cccc(-c2cc(NCCCCCCNc3cc(-c4cccc(OC(F)(F)F)c4)nc4ccc(N5CCCC5)cc34)c3cc(N4CCCC4)ccc3n2)c1,-46.4% (active),105%,-87.6% (active),-78.8% (active),-64.7% (active),-66.6% (active),-85.3% (active),-90.4% (active)
O=C1Nc2c(ccc(Cl)c2Cl)/C1=C/c1ccc(O)cc1,61.2%,82.3%,101%,79.1%,54.1%,72.6%,80.5%,85.9%
c1ccc(Cn2nc3c(c2-c2ccccc2)-c2oncc2CC3)cc1,80.9%,88%,89.2%,106%,82.5%,94.2%,97.8%,99.6%
CC(=O)OC1CCC2(C)C(CCC3C4CC=C(C(C)=O)C4(C)OC(=O)CC32)C1 (stereo not drawn),17.4%,28.8%,20.4%,-48.7% (active),11.2%,-98.9% (active),73.8%,81.6%
COc1ccc(Nc2nc(N)nc3c2CCc2occc2-3)cc1,83.4%,78.3%,105%,106%,78.7%,90%,108%,95.9%
O=C1Nc2ccccc2/C1=N/c1nc(-c2ccc(Cl)cc2)cs1,43.4%,63.8%,72.4%,68.5%,52.6%,59.1%,86.4%,70.8%
CN1CCN(c2ccc(NC3=C(Cl)C(=O)c4ncccc4C3=O)cc2C#N)CC1,-33.3% (active),96.3%,-92.9% (active),-75.3% (active),-59.9% (active),-56.7% (active),96.7%,105%
